# Key:
# Experiment in all cases: DAPPL (digital affinity profiling via proximity ligation, sequencing); 10 mM Tris-HCl pH 7.5, 50 mM NaCl, 1 mM DTT, 4% glycerol, room temperature, 30 min; GST-TFs on glutathione beads, 16-mer random dsDNA library, 0.1% formaldehyde crosslink after washing; high values mean tight binding
# [1] = molecular target: T1, FLI1 (Homo sapiens, UniProt Q01543 1-452); details: protein: recombinant; tags: N-terminal GST; dsDNA, one strand shown
# T1 sequence: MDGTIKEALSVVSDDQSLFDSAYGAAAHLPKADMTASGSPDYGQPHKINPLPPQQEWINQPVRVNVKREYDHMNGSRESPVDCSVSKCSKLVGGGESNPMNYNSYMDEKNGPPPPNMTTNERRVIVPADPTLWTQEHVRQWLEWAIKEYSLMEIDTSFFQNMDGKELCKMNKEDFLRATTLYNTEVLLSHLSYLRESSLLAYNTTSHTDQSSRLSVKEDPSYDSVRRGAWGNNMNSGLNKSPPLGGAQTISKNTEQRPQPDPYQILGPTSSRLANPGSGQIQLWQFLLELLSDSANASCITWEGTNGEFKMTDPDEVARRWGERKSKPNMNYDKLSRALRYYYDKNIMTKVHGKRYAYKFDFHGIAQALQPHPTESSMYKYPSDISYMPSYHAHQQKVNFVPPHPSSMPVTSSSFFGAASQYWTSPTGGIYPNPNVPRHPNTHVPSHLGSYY
# How it was run: (§1)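 Human transcription factors were made in yeast as GST fusions, captured on glutathione beads and barcoded with DNA. With a tag-only sample included, the pool was incubated with 200 nmole of a random double-stranded 16-mer DNA library in Tris/NaCl/DTT/glycerol buffer at room temperature for 30 min, then crosslinked with 0.1% formaldehyde after washing, ligated by proximity, amplified and sequenced. For binding signal, each hexamer's read frequency for a factor is divided by its frequency for the tag-only sample.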
# [2] = molecular target: T2, ELK1 (Homo sapiens, UniProt P19419 1-428); details: protein: recombinant; tags: N-terminal GST; dsDNA, one strand shown
# T2 sequence: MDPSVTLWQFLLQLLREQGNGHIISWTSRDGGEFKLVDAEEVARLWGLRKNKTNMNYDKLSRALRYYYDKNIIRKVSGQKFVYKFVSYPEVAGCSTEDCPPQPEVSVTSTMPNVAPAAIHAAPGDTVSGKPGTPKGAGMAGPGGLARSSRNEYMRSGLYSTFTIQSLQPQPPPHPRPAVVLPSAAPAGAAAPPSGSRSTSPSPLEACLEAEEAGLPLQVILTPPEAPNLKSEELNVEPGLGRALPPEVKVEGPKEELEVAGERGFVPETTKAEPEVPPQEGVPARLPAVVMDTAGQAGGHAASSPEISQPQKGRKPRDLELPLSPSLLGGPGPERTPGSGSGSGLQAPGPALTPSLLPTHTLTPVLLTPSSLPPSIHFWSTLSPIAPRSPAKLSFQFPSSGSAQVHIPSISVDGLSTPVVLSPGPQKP
# How it was run: as §1
# [3] = molecular target: T3, GABPA (Homo sapiens, UniProt Q06546 1-454); details: protein: recombinant; tags: N-terminal GST; dsDNA, one strand shown
# T3 sequence: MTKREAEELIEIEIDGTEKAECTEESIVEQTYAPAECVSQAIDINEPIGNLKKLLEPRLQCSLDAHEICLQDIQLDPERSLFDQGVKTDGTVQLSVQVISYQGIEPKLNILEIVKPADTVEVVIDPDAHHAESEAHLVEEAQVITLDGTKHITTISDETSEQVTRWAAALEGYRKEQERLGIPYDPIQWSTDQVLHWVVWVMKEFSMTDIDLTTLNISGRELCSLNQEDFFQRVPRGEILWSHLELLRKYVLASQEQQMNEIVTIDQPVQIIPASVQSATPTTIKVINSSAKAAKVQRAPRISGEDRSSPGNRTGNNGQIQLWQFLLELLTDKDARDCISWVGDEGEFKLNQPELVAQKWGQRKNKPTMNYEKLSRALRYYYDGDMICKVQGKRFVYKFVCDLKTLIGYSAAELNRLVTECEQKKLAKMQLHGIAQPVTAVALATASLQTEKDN
# How it was run: as §1
# [4] = molecular target: T4, ERG (Homo sapiens, UniProt P11308 1-479); details: protein: recombinant; tags: N-terminal GST; dsDNA, one strand shown
# T4 sequence: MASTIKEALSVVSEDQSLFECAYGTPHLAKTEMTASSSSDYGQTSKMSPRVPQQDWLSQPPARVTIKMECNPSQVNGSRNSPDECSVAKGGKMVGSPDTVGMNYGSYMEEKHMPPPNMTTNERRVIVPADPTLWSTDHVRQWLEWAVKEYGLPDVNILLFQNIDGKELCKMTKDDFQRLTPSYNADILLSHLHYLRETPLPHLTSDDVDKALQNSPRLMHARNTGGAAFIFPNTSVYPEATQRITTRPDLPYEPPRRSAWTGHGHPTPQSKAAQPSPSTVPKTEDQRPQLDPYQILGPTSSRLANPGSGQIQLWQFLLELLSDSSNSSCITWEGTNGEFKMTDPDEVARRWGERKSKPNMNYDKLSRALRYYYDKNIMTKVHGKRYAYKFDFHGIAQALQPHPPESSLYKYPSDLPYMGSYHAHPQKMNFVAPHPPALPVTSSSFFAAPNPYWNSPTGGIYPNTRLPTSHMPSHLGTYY
# How it was run: as §1
# [5] = molecular target: ELF1 (Homo sapiens, UniProt P32519 1-619); details: protein: recombinant; tags: N-terminal GST; dsDNA, one strand shown
# ELF1, sequence (P32519 whole entry): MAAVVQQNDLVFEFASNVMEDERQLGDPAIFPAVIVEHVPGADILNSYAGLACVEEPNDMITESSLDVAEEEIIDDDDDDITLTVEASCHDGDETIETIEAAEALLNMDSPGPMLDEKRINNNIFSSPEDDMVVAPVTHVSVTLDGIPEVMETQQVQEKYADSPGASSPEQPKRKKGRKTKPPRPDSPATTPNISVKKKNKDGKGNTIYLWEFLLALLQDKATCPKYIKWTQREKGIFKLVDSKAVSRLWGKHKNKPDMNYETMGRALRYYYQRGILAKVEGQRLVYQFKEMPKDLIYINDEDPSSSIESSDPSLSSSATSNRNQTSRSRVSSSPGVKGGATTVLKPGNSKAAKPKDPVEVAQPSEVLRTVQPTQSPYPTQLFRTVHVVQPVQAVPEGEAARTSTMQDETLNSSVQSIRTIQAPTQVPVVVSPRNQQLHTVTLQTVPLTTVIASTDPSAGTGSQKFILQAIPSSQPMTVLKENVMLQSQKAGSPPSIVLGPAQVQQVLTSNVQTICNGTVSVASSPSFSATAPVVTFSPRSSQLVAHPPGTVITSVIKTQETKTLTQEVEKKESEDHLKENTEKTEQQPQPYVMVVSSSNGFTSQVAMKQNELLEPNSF
# How it was run: as §1
# [6] = molecular target: T5, EHF (Homo sapiens, UniProt Q9NZC4 1-300); details: protein: recombinant; tags: N-terminal GST; dsDNA, one strand shown
# T5 sequence: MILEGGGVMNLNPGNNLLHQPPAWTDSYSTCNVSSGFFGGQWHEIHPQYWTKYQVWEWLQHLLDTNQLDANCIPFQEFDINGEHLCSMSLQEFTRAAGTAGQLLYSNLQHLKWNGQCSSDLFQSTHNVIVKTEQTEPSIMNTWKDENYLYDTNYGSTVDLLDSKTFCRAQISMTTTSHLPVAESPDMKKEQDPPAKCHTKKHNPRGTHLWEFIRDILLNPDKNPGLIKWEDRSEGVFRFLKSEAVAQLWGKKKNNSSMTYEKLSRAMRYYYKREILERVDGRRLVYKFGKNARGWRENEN
# How it was run: as §1
# [7] = molecular target: SPI1 (Homo sapiens, UniProt P17947 1-270); details: protein: recombinant; tags: N-terminal GST; dsDNA, one strand shown
# How it was run: as §1
# [8] = molecular target: SPIB (Homo sapiens, UniProt Q01892 1-262); details: protein: recombinant; tags: N-terminal GST; dsDNA, one strand shown
# SPIB, sequence (Q01892 whole entry): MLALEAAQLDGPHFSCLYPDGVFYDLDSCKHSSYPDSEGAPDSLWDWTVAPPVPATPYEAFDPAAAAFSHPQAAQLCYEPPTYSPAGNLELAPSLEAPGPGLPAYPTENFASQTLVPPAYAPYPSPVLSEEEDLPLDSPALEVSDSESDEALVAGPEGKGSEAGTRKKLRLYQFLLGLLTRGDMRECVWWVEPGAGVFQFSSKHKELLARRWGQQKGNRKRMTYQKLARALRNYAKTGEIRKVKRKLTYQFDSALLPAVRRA
# How it was run: as §1
# [9] = molecular target: T6, ELK3 (Homo sapiens, UniProt P41970 1-407); details: protein: recombinant; tags: N-terminal GST; dsDNA, one strand shown
# T6 sequence: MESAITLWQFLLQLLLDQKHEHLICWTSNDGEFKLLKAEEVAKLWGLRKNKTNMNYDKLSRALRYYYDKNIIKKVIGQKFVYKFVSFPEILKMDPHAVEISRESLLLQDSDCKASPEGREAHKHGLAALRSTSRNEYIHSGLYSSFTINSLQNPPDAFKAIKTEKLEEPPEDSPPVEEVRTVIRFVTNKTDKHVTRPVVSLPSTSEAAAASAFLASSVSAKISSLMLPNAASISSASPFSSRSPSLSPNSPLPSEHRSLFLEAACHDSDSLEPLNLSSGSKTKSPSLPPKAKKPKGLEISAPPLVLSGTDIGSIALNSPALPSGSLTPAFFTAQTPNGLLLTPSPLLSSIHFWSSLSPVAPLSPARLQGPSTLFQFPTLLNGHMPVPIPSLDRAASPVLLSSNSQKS
# How it was run: as §1
# [10] = molecular target: T7, FEV (Homo sapiens, UniProt Q99581 1-238); details: protein: recombinant; tags: N-terminal GST; dsDNA, one strand shown
# T7 sequence: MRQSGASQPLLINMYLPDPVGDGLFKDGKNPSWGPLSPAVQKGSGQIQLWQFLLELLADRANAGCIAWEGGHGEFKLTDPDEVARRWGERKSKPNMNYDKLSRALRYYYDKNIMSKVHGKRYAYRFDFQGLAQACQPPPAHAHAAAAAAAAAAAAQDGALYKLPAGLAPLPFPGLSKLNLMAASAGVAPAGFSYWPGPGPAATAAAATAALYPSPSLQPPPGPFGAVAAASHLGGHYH
# How it was run: as §1
# [11] = molecular target: ETV5 (Homo sapiens, UniProt P41161 1-510); details: protein: recombinant; tags: N-terminal GST; dsDNA, one strand shown
# ETV5, sequence (P41161 whole entry): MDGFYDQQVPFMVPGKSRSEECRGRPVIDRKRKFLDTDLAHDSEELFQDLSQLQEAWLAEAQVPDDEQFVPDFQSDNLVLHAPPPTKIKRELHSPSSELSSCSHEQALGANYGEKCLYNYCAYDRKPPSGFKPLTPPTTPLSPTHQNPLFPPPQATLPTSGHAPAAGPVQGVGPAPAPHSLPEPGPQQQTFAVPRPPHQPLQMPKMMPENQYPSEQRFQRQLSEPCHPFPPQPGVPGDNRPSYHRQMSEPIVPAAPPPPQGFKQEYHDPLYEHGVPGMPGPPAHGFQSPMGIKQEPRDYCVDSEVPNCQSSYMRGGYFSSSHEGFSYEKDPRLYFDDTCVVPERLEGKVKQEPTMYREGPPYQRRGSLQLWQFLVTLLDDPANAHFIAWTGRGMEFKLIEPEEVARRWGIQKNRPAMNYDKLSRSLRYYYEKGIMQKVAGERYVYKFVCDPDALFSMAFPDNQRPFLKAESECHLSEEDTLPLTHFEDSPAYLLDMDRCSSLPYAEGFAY
# How it was run: as §1
# [12] = molecular target: HSF1 (Homo sapiens, UniProt Q00613 1-529); details: protein: recombinant; tags: N-terminal GST; chain copies: 3; dsDNA, one strand shown
# HSF1, sequence (Q00613 whole entry): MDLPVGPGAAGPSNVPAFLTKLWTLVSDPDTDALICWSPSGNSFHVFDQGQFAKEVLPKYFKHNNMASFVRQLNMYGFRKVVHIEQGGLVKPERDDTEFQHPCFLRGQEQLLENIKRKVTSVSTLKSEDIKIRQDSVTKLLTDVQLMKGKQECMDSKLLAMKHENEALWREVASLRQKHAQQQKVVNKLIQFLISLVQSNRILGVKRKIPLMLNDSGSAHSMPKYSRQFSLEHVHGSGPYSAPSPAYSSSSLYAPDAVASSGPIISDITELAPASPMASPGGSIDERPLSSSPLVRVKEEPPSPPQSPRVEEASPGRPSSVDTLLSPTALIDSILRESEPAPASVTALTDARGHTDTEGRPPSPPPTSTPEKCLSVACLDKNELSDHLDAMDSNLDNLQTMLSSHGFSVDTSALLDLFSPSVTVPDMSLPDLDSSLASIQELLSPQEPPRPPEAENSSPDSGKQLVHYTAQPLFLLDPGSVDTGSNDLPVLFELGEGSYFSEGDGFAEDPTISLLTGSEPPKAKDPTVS
# How it was run: as §1
# [13] = molecular target: T8, SPIC (Homo sapiens, UniProt Q8N5J4 1-248); details: protein: recombinant; tags: N-terminal GST; dsDNA, one strand shown
# T8 sequence: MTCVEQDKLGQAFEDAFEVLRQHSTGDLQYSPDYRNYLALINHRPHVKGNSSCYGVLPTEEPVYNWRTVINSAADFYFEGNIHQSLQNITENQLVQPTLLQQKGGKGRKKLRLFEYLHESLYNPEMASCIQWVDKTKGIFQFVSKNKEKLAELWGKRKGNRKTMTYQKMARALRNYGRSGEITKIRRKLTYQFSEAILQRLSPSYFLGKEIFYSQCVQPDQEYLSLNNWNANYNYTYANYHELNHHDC
# How it was run: as §1
# [14] = molecular target: ELF4 (Homo sapiens, UniProt Q99607 1-663); details: protein: recombinant; tags: N-terminal GST; dsDNA, one strand shown
# ELF4, sequence (Q99607 whole entry): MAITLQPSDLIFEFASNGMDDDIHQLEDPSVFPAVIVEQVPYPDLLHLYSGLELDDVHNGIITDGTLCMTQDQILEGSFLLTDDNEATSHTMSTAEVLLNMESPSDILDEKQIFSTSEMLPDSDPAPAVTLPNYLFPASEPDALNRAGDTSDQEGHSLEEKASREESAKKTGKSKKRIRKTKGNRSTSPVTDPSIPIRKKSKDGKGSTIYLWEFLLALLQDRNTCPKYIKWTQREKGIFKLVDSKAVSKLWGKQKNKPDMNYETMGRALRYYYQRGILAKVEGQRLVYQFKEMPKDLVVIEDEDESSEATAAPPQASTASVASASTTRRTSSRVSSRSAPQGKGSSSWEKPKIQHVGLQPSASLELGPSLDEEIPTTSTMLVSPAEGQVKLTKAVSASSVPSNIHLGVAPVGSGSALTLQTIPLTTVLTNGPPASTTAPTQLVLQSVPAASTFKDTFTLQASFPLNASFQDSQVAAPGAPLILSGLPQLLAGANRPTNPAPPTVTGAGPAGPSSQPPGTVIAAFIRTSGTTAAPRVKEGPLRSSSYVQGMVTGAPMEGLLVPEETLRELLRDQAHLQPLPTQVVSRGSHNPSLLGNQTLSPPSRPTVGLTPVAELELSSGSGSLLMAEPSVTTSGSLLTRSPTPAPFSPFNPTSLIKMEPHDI
# How it was run: as §1
# [15] = molecular target: T9, ELK4 (Homo sapiens, UniProt P28324-2 1-405); details: protein: recombinant; tags: N-terminal GST; dsDNA, one strand shown
# T9 sequence: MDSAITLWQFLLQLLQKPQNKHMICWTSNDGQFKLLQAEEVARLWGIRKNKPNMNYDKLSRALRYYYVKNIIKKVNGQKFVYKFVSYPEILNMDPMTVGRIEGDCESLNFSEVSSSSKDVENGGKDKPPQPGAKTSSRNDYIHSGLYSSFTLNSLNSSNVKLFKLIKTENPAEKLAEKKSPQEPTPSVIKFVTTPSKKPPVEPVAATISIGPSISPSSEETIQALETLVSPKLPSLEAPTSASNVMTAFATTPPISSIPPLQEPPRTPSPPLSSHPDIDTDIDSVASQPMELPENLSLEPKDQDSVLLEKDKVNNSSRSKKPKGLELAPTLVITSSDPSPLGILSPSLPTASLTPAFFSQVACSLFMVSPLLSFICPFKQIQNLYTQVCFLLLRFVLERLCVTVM
# How it was run: as §1
# [16] = molecular target: T10, ETV2 (Homo sapiens, UniProt O00321 1-342); details: protein: recombinant; tags: N-terminal GST; dsDNA, one strand shown
# T10 sequence: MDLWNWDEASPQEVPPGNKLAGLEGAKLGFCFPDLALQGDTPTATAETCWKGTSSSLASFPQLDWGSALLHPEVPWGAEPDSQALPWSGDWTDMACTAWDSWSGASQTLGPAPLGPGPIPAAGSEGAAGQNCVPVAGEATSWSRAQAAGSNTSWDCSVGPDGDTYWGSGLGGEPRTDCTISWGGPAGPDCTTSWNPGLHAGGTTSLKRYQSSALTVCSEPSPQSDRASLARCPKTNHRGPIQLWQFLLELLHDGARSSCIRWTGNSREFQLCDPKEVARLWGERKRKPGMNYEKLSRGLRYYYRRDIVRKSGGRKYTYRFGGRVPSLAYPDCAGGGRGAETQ
# How it was run: as §1
# [17] = molecular target: T11, ELF3 (Homo sapiens, UniProt P78545 1-371); details: protein: recombinant; tags: N-terminal GST; dsDNA, one strand shown
# T11 sequence: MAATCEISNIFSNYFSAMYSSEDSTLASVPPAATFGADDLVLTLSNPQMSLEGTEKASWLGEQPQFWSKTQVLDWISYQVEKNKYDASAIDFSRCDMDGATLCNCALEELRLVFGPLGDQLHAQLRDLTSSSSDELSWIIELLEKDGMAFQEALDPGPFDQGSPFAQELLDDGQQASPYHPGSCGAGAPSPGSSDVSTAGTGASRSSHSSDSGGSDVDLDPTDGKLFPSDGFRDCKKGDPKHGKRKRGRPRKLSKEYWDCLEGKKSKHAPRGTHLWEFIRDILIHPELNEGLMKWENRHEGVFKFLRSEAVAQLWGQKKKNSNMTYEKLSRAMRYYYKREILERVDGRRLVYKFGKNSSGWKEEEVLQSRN
# How it was run: as §1
# [18] = molecular target: CRX (Homo sapiens, UniProt O43186 1-299); details: protein: recombinant; tags: N-terminal GST; dsDNA, one strand shown
# CRX, sequence (O43186 whole entry): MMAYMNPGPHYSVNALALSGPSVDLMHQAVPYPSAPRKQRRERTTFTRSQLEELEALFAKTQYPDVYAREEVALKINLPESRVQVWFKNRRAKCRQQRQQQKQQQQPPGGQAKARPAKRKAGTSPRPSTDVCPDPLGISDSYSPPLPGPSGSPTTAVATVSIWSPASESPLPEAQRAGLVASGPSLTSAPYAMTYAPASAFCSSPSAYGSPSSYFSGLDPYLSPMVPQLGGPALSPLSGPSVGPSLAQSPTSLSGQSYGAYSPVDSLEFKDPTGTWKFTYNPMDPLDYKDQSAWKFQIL
# How it was run: as §1
# [19] = molecular target: ETV1 (Homo sapiens, UniProt P50549 1-477); details: protein: recombinant; tags: N-terminal GST; dsDNA, one strand shown
# ETV1, sequence (P50549 whole entry): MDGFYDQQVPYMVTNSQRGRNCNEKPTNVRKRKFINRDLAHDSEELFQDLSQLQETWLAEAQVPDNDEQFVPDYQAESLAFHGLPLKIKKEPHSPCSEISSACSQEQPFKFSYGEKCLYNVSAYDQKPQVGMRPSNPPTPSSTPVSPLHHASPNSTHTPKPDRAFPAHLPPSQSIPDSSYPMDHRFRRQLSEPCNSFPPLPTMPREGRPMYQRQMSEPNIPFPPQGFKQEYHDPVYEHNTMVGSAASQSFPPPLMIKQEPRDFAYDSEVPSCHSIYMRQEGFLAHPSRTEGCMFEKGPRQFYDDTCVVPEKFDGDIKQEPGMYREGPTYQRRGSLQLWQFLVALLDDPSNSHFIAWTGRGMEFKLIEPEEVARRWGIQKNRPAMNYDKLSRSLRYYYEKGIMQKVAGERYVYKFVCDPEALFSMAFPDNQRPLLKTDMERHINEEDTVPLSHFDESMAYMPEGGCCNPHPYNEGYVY
# How it was run: as §1
sequence,measurement,setting,value
GGAATT,binding signal,[1],"1.14 fold enrichment (6-mer frequency, TF over GST control)"
same,binding signal,[2],"1.1 fold enrichment (6-mer frequency, TF over GST control)"
same,binding signal,[3],"1 fold enrichment (6-mer frequency, TF over GST control)"
same,binding signal,[4],"1.12 fold enrichment (6-mer frequency, TF over GST control)"
same,binding signal,[5],"1.07 fold enrichment (6-mer frequency, TF over GST control)"
same,binding signal,[6],"1.24 fold enrichment (6-mer frequency, TF over GST control)"
same,binding signal,[7],"1.16 fold enrichment (6-mer frequency, TF over GST control)"
same,binding signal,[8],"1.18 fold enrichment (6-mer frequency, TF over GST control)"
same,binding signal,[9],"1.24 fold enrichment (6-mer frequency, TF over GST control)"
same,binding signal,[10],"1.17 fold enrichment (6-mer frequency, TF over GST control)"
same,binding signal,[11],"1.21 fold enrichment (6-mer frequency, TF over GST control)"
same,binding signal,[12],"1.45 fold enrichment (6-mer frequency, TF over GST control)"
same,binding signal,[13],"1.11 fold enrichment (6-mer frequency, TF over GST control)"
same,binding signal,[14],"1.07 fold enrichment (6-mer frequency, TF over GST control)"
same,binding signal,[15],"1.1 fold enrichment (6-mer frequency, TF over GST control)"
same,binding signal,[16],"1.13 fold enrichment (6-mer frequency, TF over GST control)"
same,binding signal,[17],"1.12 fold enrichment (6-mer frequency, TF over GST control)"
same,binding signal,[18],"1.46 fold enrichment (6-mer frequency, TF over GST control)"
same,binding signal,[19],"1.18 fold enrichment (6-mer frequency, TF over GST control)"
